# Screens deposited in PubChem BioAssay by National Center for Advancing Translational Sciences (NCATS).
# DT40 TDP1 CPT: growth inhibition of DT40 Tdp1-/-;hTDP1 cells with camptothecin (screen for TDP1 inhibitors). hit rate 12% among 420,000. AID 686979. chicken DT40 Tdp1-/-;hTDP1 cells + 20 nM CPT, ATP luminescence, 48 h. Potency, µM (titrated, usually from 46.2 µM), inactives show at the highest dose activity change, negative = growth inhibition, hits mostly inhibitors; further: potency means the concentration at half of the fitted maximal effect; nearly all actives have a fitted effect of over 55% in size
#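 Chicken DT40 Tdp1-/- cells complemented with human TDP1, 400 cells/well, exposed to compounds plus 20 nM camptothecin for at least 48 h at 37 C; viability read as ATP content by CellTiter-Glo luminescence.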
# DT40 TDP1 no CPT: qHTS for Inhibitors of human tyrosyl-DNA phosphodiesterase 1 (TDP1): qHTS in cells in absence of CPT; DT40 Tdp1-/- hTDP1 cells, no CPT, ATP luminescence, 48 h; Potency, µM (top dose mostly 46.2 µM), for the others: top-dose activity change, negative = growth inhibition, usual class: inhibitors; hit rate 15% among 420,000; further: potency means the concentration at half of the fitted maximal effect; nearly all actives have a fitted effect of over 55% in size
#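 A cellular qHTS used chicken DT40 cells lacking endogenous Tdp1 but carrying stably transfected human TDP1. Compounds were applied without camptothecin, and cell growth kinetics were judged by ATP-dependent luminescence after ≥48 hr.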
# ELG1 DNA repair: inhibitors of ELG1-dependent DNA repair in HEK293T cells; HEK293T ELG1-luciferase reporter, luminescence, 16 h; DNA damage induced by 5-fluorouridine; Potency, µM (doses to about 46.1 µM), for the others: top-dose activity change, negative = inhibition, actives largely listed as inhibitors; hit rate 2.3% among 330,000; AID 504467; further: potency means the concentration at half of the fitted maximal effect; nearly all actives have a fitted effect of over 55% in size
#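 DMSO vehicle served as the neutral condition. Each well held 2,000 cells given 5-fluorouridine plus compound; after 16 hr at 37 °C/5% CO2, ONE-Glo was added and luciferase measured 30 min later.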
# RORg inh: blocks mouse ROR gamma transcriptional activity | hit rate 5.4% among 310,000 | Potency, µM (top dose mostly 53.6 µM), inactives show top-dose activity change, negative = inhibition, usual class: inhibitors | Drosophila S2 Gal4-RORgamma UAS-luciferase reporter, 20 h; further: potency means the concentration at half of the fitted maximal effect; nearly all actives have a fitted effect of over 60% in size
# Target sequence (P51450 whole entry, looked up, the tested form may be a part): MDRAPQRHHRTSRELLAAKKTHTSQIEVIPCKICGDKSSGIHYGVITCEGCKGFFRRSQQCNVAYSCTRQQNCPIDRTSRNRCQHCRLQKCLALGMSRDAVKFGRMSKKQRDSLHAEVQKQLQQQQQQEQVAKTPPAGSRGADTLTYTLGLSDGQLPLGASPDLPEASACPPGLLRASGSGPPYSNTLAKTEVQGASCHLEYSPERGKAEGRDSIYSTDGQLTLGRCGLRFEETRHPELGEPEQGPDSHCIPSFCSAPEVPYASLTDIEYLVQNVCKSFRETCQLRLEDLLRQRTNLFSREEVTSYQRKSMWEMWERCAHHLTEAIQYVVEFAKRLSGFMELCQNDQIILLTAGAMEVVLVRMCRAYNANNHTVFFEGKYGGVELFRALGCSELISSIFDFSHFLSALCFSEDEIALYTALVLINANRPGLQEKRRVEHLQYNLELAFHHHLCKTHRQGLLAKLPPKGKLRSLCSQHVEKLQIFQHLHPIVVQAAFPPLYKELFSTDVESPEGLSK
#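 A Gal4/UAS one-hybrid system in insect cells: metallothionein-promoter Gal4–ROR gamma fusion plus Photinus luciferase reporter. Copper sulfate 700 uM final, 20 hr ambient incubation, luminescent detection after 10 min with reagent.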
# Gal4-VP16 FLuc: Gal4-VP16 reporter inhibition counter-screen; hit rate 3.5% among 310,000; Potency, µM (highest dose often 53.6 µM), inactives show top-dose activity, negative = inhibition, most hits filed as inhibitors; AID 2546; Drosophila S2 Gal4-VP16 UAS-luciferase, luminescence, 20 h;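 further: Gal4-VP16 expression switched on by copper sulfate through the metallothionein promoter; potency means the concentration at half of the fitted maximal effect; nearly all actives have a fitted effect of over 50% in size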
# IL1B secr inh: inhibitors of inflammasome signaling (IL-1 beta secretion). THP-1 LPS/ATP IL-1B secretion, AlphaLISA, 16 h; hits give low values. activity change, % at 57.5 µM. hit rate 4.7% among 360,000; in the data active means activity change below about -50%; inconclusive means mostly about -30% to -49%
#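 THP-1 cells pretreated 1 hr with compounds (up to 57.5 uM final), then stimulated with LPS (250 ng/mL final) plus ATP (1.25 mM final); secreted IL-1B measured by AlphaLISA after 16 hr, decreased signal indicating inhibition.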
# An asterisk follows results filed as active; ? = inconclusive; · = not tested or not shown; [ ] = dose if it differs, or a comment. Sampled rows, rich in hits. Any-hit rate of the full collection: about 21%. Unless noted, the call rests on the fitted dose curve; in most records, active means well fitted curve in the direction sought with a large enough effect; inconclusive means small, poorly fitted or top-dose-only effect, or another doubt; inactive means no such curve, though single readings can be large; an effect the other way counts as inactive or inconclusive. On the % scale 0 is the no-effect control and ±100 the full control effect.
SMILES,DT40 TDP1 CPT,DT40 TDP1 no CPT,ELG1 DNA repair,RORg inh,Gal4-VP16 FLuc,IL1B secr inh
COc1cc(CCNC(=O)c2ccc3c(c2)c(C)c(C)n3Cc2cccc(C)c2)cc(OC)c1OC,7.31µM*,5.17µM*,·,·,·,·
O=C(c1cc(=O)c2ccccc2o1)N1CCN(c2ccccc2F)CC1,-1.6%,-29.1%,17.0%,?,-5.8%,13.9
Nc1nonc1N/N=C/c1c(O)ccc2ccccc12,31.9%,-54.4%,-0.7%,11.2µM*,-2.5%,-59.4*
Cc1ccc(-c2cc(C(=O)Nc3ccccc3C(N)=O)c3ccccc3n2)o1,14.6µM*,10.3µM*,·,·,·,-22.4
COc1ccc(-c2nc3cnc(N4CCOCC4)nc3n(-c3ccc(OC)cc3)c2=O)cc1,?,?,·,4.2%,-2.3%,·
Cc1cccc(NC(=O)C(Cc2ccccc2)N2Cc3ccccc3C2=O)c1C (stereo not drawn),?,-5.8%,·,·,·,·
CCSc1ncc(Cl)c(C(=O)Nc2ccc(S(N)(=O)=O)cc2)n1,-19.3%,?,5.7%,10.7%,7.1%,-59.4*
CCOC(=O)c1ccc(N(CC2CO2)S(=O)(=O)c2ccc(C)cc2)cc1 (stereo not drawn),13µM*,16.4µM*,·,·,·,?
CC1=C(CO)C(=O)OC([C@@H](C)C2CC[C@H]3C4C[C@H]5O[C@]56[C@@H](O)C=CC(=O)[C@]6(C)C4CC[C@]23C)C1 (stereo partly drawn),1.46µM*,1.3µM*,9.2µM*,?,?,-106.6*
COc1cc(Cl)c(C)cc1NC(=O)c1nn(-c2ccc(C)cc2)c(=O)n(C)c1=O,-18.4%,-5.0%,·,·,·,·
Cc1cccc(Cn2c(C)nc3ccc([N+](=O)[O-])cc3c2=O)c1,-17.5%,?,0.0%,27.6%,-7.2%,-23.7
CCn1nc(C)c2c(-c3ccccc3)cc(=O)n(C(C)C(=O)NCCC(C)C)c21 (stereo not drawn),18.4µM*,?,·,·,·,·
O=C(CN1CCN(c2ccccc2)CC1)N1CCN(c2ccccc2)CC1,?,?,-16.7%,19.1%,8.0%,8.0
CCCCOC(=O)CCCN1C(=O)/C(=C2\SC(=S)N(CCCC(=O)OCCCC)C2=O)SC1=S,-15.4%,4.7%,-9.4%,-17.8%,0.6%,26.3
COc1ccc(N2CCN(C(=O)c3ccc(-c4nc5ccccc5s4)o3)CC2)cc1,16.4µM*,11.6µM*,-0.8%,·,·,43.6
N#Cc1c(/N=C/c2ccccc2)oc(-c2ccccc2)c1-c1ccccc1,?,?,-1.0%,33.3%,0.0%,-16.1
C#CCNC(=O)C1=C[C@H](C(C)(C)C)C[C@H](OCc2ccc(CO)cc2)O1,?,?,0.2%,12.7%,-14.9%,-19.3
O=C(c1cccc(F)c1)N1CCC[C@@]2(CCN(Cc3ccncc3)C2)C1,9.5%,-21.4%,·,-1.9%,-1.4%,·
CCOc1cc(C(=O)Nc2ccc3nc(Nc4cccc(Cl)c4)cc(C)c3c2)cc(OCC)c1OCC,4.61µM*,6.51µM*,·,·,·,·
CC1c2ccccc2N(S(=O)(=O)c2ccccc2)C1C (stereo not drawn),?,23.1µM*,·,·,·,31.8
COc1ccc2c(CNC3CCCCCC3)c(C(=O)O)n(Cc3ccc(C)cc3)c2c1,25.9µM*,?,·,·,·,·
CCc1ccccc1NC(=O)c1nnn(Cc2ccc(Cl)cc2)c1N,?,13µM*,·,·,·,·
COc1ccc(-n2nc(C(=O)NCC(=O)N3CCCC(C)C3)c3ccccc3c2=O)cc1 (stereo not drawn),-14.1%,20.6µM*,1.3%,43.6%,-4.0%,-10.4
Cn1cccc1/C=N\NC(=O)c1cncc(Br)c1,2.2%,-0.3%,?,12.6µM*,?,·
N#CC(C#N)=C1SC(=Nc2ccccc2)C(=Nc2ccccc2)N1c1ccccc1,5.17µM*,8.2µM*,·,·,·,-9.0
SMILES,DT40 TDP1 CPT,DT40 TDP1 no CPT,ELG1 DNA repair,RORg inh,Gal4-VP16 FLuc,IL1B secr inh
Cc1cccc(N2CCN(S(=O)(=O)c3ccc4oc(=O)c5ncn(C)c5c4c3)CC2)c1C,?,16.4µM*,·,·,·,·
CCCCN(CC)C(=O)C1CCCN(c2ncnc3onc(C)c23)C1 (stereo not drawn),18.4µM*,20.6µM*,·,·,·,·
CC(=O)OCC(C)n1[nH]c2ccccc2c1=O (stereo not drawn),10.5%,5.1%,·,·,·,3.5
Cc1cccc(NC(=O)c2ccc(N3CCOCC3)c([N+](=O)[O-])c2)n1,?,?,?,33.2%,-1.5%,-28.7
COc1cc(C(=O)O[C@H]2C/C(C)=C/CC/C(C)=C/[C@@H](O)C2C(C)C)ccc1O (stereo partly drawn),·,·,·,6.9%,-22.1%,·
OC[C@H]1O[C@@H](n2cnc3c2NC=NC[C@H]3O)C[C@@H]1O,-13.3%,-16.6%,·,·,·,·
Cc1cc(C)n(-c2nc3ccccc3s2)n1,-7.1%,32.4%,?,3.3%,-8.1%,0.0
